Reference: the supplement of paper PMC11383364
± gives the standard deviation of the averaged measurements.

The compounds below were run on SUM149 (assay: percent difference in area under dose-response curve of relative cell number, RPMI vs HPLM; higher = drug relatively more effective in HPLM than RPMI (negative = less effective in HPLM)). Conditions: treatment time: 72 h; dose range: 10-point, 1 nM to 20 µM; media compared: RPMI vs HPLM.

| Compound | percent difference in area under dose-response curve [%] |
| --- | --- |
| O=S(=O)(N=Cc1c(O)ccc2ccccc12)c1cccs1 | -2.44 |
| Cc1cc(Nc2cc(N3CCN(C)CC3)nc(/C=C/c3ccccc3)n2)n[nH]1 | -2.84 |
| COC1=C2C[C@@H](C)C[C@H](OC)[C@H](O)[C@@H](C)/C=C(\C)[C@H](OC(N)=O)[C@@H](OC)/C=C\C=C(/C)C(=O)NC(=CC1=O)C2=O [Geldanamycin] | -5.2 |
| O=C(Nc1ccccc1-c1cn2c(CN3CCNCC3)csc2n1)c1cnc2ccccc2n1 | -8.03 |
| C[C@@H](Oc1cc(-n2cnc3ccc(CN4CCN(C)CC4)cc32)sc1C(N)=O)c1ccccc1C(F)(F)F | -20.5 |
| O=C(/C=C/c1cccc(S(=O)(=O)Nc2ccccc2)c1)NO [Belinostat] | -13 |
| Cc1cc2c(F)c(Oc3ncnn4cc(OC[C@@H](C)O)c(C)c34)ccc2[nH]1 [Brivanib] | -2.59 |
| COc1cc(/C=C/C(=O)N2CCC=CC2=O)cc(OC)c1OC [Piperlongumine] | -18.1 |
| CNCCC(Oc1ccc(C(F)(F)F)cc1)c1ccccc1 (centres undefined) [Fluoxetine] | 0.518 |
| COc1cc2c(N3CCN(C(=O)Nc4ccc(OC(C)C)cc4)CC3)ncnc2cc1OCCCN1CCCCC1 [Tandutinib] | -4.18 |
| CCC[C@H](Nc1nc(-c2ccc(NC(=O)NCC)c(OC)c2)ncc1C)c1cccnc1 | -15.1 |
| O=c1cnn([C@@H]2O[C@H](CO)[C@@H](O)[C@H]2O)c(=O)[nH]1 [6_Azauridine] | 15.1 |
| O=c1[nH]cc(F)c(=O)[nH]1 [Adrucil] | 1.58 |
| COc1cc(O)c(CC=C(C)C)c(O)c1C(=O)/C=C/c1ccc(O)cc1 [Xanthohumol] | -9.86 |
| c1cc(-c2cnn3cc(-c4ccc(OCCN5CCCCC5)cc4)cnc23)ccn1 [Dorsomorphin] | -2.35 |
| CS(=O)(=O)CCNCc1ccc(-c2ccc3ncnc(Nc4ccc(OCc5cccc(F)c5)c(Cl)c4)c3c2)o1 [Lapatinib_Ditosylate] | -5.86 |
| C=CC(=O)N1CCC[C@@H](n2nc(-c3ccc(Oc4ccccc4)cc3)c3c(N)ncnc32)C1 | 7.26 |

| Compound | percent difference in area under dose-response curve [%] |
| --- | --- |
| Cc1ccc(-c2cc(C(F)(F)F)nn2-c2ccc(S(N)(=O)=O)cc2)cc1 [Celecoxib] | 1.54 ± 3 |
| Cc1ccc(C(=O)N(CCCN)[C@@H](c2oc3cc(Cl)ccc3c(=O)c2Cc2ccccc2)C(C)C)cc1 | -42.1 |
| Cc1cnc(-c2ccccc2C(C)C)nc1NCc1ccc(-n2ccnn2)cc1 | -3.5 |
| CC(C)C[C@H](NC(=O)CNC(=O)c1cc(Cl)ccc1Cl)B(O)O | -12.2 |
| C[C@]1(O)C[C@@H](c2nc(-c3ccc4ccc(-c5ccccc5)nc4c3)c3c(N)nccn32)C1 [Linsitinib] | 1.93 |
| CCCc1cc(-c2nc(-c3ccc(C)cc3)cs2)ccn1 [Fatostatin_A] | -2.81 |
| CS(=O)(=O)c1cccc(CNc2nc(Nc3ccc4c(c3)CCC(=O)N4)ncc2C(F)(F)F)c1 | -3.53 |
| COc1cccc2c1C(=O)c1c(O)c3c(c(O)c1C2=O)C[C@@](O)(C(=O)CO)C[C@@H]3O[C@H]1C[C@H](N)[C@@H](O)[C@H](C)O1 [Epirubicin_HCl] | -23.5 |
| Cc1cccc(CC(=O)N2CCc3c2ccc(-c2cn(C)c4ncnc(N)c24)c3F)n1 | -5.2 |
| Cc1c(-c2ccc(-c3ccccc3F)cc2)nc2ccc(F)cc2c1C(=O)O [Brequinar] | -6.11 |
| S=c1nc[nH]c2nc[nH]c12 [6_Mercaptopurine] | -31.7 |
| COc1cc2c(Oc3ccc4[nH]c(C)cc4c3F)ncnc2cc1OCCCN1CCCC1 [Cediranib] | 1 |
| Cc1cc(N2CCOCC2)cc2[nH]c(-c3c(NC[C@@H](O)c4cccc(Cl)c4)cc[nH]c3=O)nc12 | -6.07 |
| CO[C@H]1C[C@@H]2CC[C@@H](C)[C@@](O)(O2)C(=O)C(=O)N2CCCC[C@H]2C(=O)O[C@H]([C@H](C)C[C@@H]2CC[C@@H](OP(C)(C)=O)[C@H](OC)C2)CC(=O)[C@H](C)/C=C(\C)[C@@H](O)[C@@H](OC)C(=O)[C@H](C)C[C@H](C)/C=C/C=C/C=C/1C [Deforolimus] | 2.18 |
| CCCCCCCCc1ccc(CCC(N)(CO)CO)cc1 [Fingolimod] | 3.22 ± 1.4 |
| C#CC[C@H](c1nc2cc(Cl)ccc2c(=O)n1Nc1ccccc1)N(CCCN)C(=O)c1cccc(Cl)c1F | -7.78 |
| Clc1ccc(Nc2nnc(Cc3ccncc3)c3ccccc23)cc1 [Vatalanib_2HCl] | -4.56 |
